“And” between values parts separate entries of the source, which are not always exact repeats. Identical values can stand only once. Records with an inconclusive call do not appear. Some compounds were tested as several samples or in several runs, with calls that do not always agree. The source made the active and inactive calls. Unless noted, the call rests on the fitted dose curve; in most records, active means well fitted curve in the direction sought with a large enough effect in the repeat runs; inconclusive means weak or mixed curves; inactive means no such curve, though single readings can be large; an effect the other way counts as inactive or inconclusive.
Columns and labels:
[1] = qHTS assay to test for compound auto fluorescence at 460 nm (blue) in HEK293 cell free culture (AID 720681)
Summary of the method: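 Blue fluorescence (Ex 405/Em 460 nm, triamterene-equivalent) was read immediately after pin transfer of compound or DMSO into medium (DMEM, 10% FBS) without cells.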

[2] = qHTS assay to test for compound auto fluorescence at 535 nm (green) in HEK293 cell free culture (AID 720682)
Summary of the method: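 Green-label autofluorescence (485 nm excitation, 535 nm emission) measured on compound added to cell-free culture medium (DMEM, 10% FBS). Output is expressed relative to fluorescein.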

[3] = qHTS assay to test for compound auto fluorescence at 590 nm (red) in HEK293 cell free culture (AID 720683)
Summary of the method: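 Red-channel autofluorescence of compounds in culture medium (DMEM, 10% FBS), no cells, measured at 540/590 nm. Rose Bengal sodium is the reference fluorophore for equivalence.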

[4] = qHTS assay to test for compound auto fluorescence at 460 nm (blue) in HepG2 cell free culture (AID 720685)
Summary of the method: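 Cell-free plates of MEM plus 10% FBS received 23 nL compound or DMSO vehicle; blue-channel (405/460 nm) intensity scored against triamterene as reference fluorophore.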

[5] = qHTS assay to test for compound auto fluorescence at 535 nm (green) in HepG2 cell free culture (AID 720686)
[6] = qHTS assay to test for compound auto fluorescence at 460 nm (blue) in HepG2 cells (AID 720687)
Summary of the method: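 Blue-channel autofluorescence (Ex/Em 405/460 nm, triamterene-equivalent) was measured after 1 hr compound exposure at 37 C, 5% CO2. Cells were HepG2, plated overnight at 37 C in MEM plus 10% FBS.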

[7] = molecular target: Glucocorticoid receptor (Homo sapiens) (UniProt P04150); experiment: qHTS assay to identify small molecule agonists of the glucocorticoid receptor (GR) signaling pathway (AID 720691; active means well fitted activation curve with a large enough effect in the signal ratio in the repeat runs, not every such curve was filed as active; the % refers to the signal ratio); conditions: GR-bla HeLa, beta-lactamase reporter ratio, 18 h; activation: at 62.4 µM (top of the series) unless noted
Summary of the method: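 Cells: GR-bla HeLa, endogenous GR with stably integrated GRE-beta-lactamase reporter. Treatment 18 h, 37 C, compounds delivered in DMSO. Detection via LiveBLAzer B/G FRET substrate, 2 h RT, fluorescence intensity.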

[8] = molecular target: Glucocorticoid receptor (Homo sapiens) (UniProt P04150); experiment: qHTS assay to identify small molecule antagonists of the glucocorticoid receptor (GR) signaling pathway (AID 720692; active means well fitted inhibition curve with a large enough effect in the signal ratio in the repeat runs, not every such curve was filed as active; the % refers to the signal ratio; further: potency means the concentration at half of the fitted maximal effect)
Summary of the method: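 Quantitative HTS in antagonist format: HeLa cells expressing endogenous GR and a stably integrated GRE-bla reporter, stimulated with 5 nM dexamethasone (final) alongside test compounds for 18 h.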

[9] = qHTS assay to identify small molecule antagonists of the glucocorticoid receptor (GR) signaling pathway - cell viability counter screen (AID 720693); further: nearly all actives have a fitted effect of over 55% in size
[10] = qHTS assay for identifying genotoxic compounds that show differential cytotoxicity against isogenic chicken DT40 cell lines with known DNA damage response pathways - wild type cell line (AID 743012); further: nearly all actives have a fitted effect of over 60% in size; further: potency means the concentration at half of the fitted maximal effect
Summary of the method: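 Luminescent ATP viability signal (CellTiter-Glo, 30 min RT) recorded after wild type DT40 cells were incubated with compounds for 40 h at 37 C/5% CO2.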

[11] = qHTS assay for identifying genotoxic compounds that show differential cytotoxicity against isogenic chicken DT40 cell lines with known DNA damage response pathways - Rev3 mutant cell line (AID 743014); further: nearly all actives have a fitted effect of over 55% in size; further: potency means the concentration at half of the fitted maximal effect
[12] = qHTS assay for identifying genotoxic compounds that show differential cytotoxicity against isogenic chicken DT40 cell lines with known DNA damage response pathways - Rad54/Ku70 mutant cell line (AID 743015); further: nearly all actives have a fitted effect of over 60% in size; further: potency means the concentration at half of the fitted maximal effect
[13] = qHTS assay to identify small molecule antagonists of the androgen receptor (AR) signaling pathway - cell viability counter screen (AID 743033; further: nearly all actives have a fitted effect of over 45% in size; further: potency means the concentration at half of the fitted maximal effect)
[14] = qHTS assay to identify small molecule antagonists of the androgen receptor (AR) signaling pathway using the MDA cell line - cell viability counter screen (AID 743041; further: nearly all actives have a fitted effect of over 45% in size; further: potency means the concentration at half of the fitted maximal effect)
Summary of the method: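 Viability read by CellTiter-Fluor fluorescence in the same wells as the antagonist screen, added after 15.5 h of a 16 h, 37C exposure. Human breast carcinoma MDA-kb2 AR-luc cells, compounds co-dosed with agonist R1881.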

[15] = qHTS assay to test for compound auto fluorescence at 590 nm (red) in HepG2 cell free culture (AID 720684)
Summary of the method: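 Cell-free; medium MEM + 10% FBS; compound or DMSO added by pintool; read Ex 540/Em 590 nm; Rose Bengal sodium as red reference fluorophore.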

[16] = molecular target: Androgen receptor (Homo sapiens) (UniProt P10275); experiment: qHTS assay to identify small molecule antagonists of the androgen receptor (AR) signaling pathway (AID 743035; active means well fitted inhibition curve with a large enough effect in the signal ratio in the repeat runs, not every such curve was filed as active; the % refers to the signal ratio)
Summary of the method: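 Quantitative HTS of the Tox21 10K library used HEK293 AR-UAS-bla cells stimulated with R1881 alongside compound for 16 h at 37C, followed by beta-lactamase FRET detection (LiveBLAzer B/G, 2 h, RT).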

[17] = molecular target: Androgen receptor (Homo sapiens) (UniProt P10275); experiment: qHTS assay to identify small molecule agonists of the androgen receptor (AR) signaling pathway (AID 743036; active means well fitted activation curve with a large enough effect in the signal ratio in the repeat runs, with a control signal flat, not every such curve was filed as active; the % refers to the signal ratio)
Summary of the method: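 AR-UAS-bla HEK293 cells, plated 4 h before dosing, were treated with compound for 16 h at 37C. beta-Lactamase reporter read after 2 h with LiveBLAzer B/G FRET substrate at room temperature.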

[18] = molecular target: Androgen receptor (Homo sapiens) (UniProt P10275); experiment: qHTS assay to identify small molecule agonists of the androgen receptor (AR) signaling pathway using the MDA cell line (AID 743040; further: nearly all actives have a fitted effect of over 20% in size)
Summary of the method: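 Luciferase agonist assay: 16 h compound exposure at 37C without CO2 in MDA-kb2 AR-luc cells, whose MMTV promoter responds to both AR and GR. Luminescence measured after 30 min room-temperature incubation with ONE-Glo.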

[19] = molecular target: Androgen receptor (Homo sapiens) (UniProt P10275); experiment: qHTS assay to identify small molecule antagonists of the androgen receptor (AR) signaling pathway using the MDA cell line (AID 743042; further: nearly all actives have a fitted effect of over 55% in size)
Summary of the method: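 Antagonist mode: compounds plus R1881 agonist added to MDA-kb2 AR-luc cells, incubated 16 h at 37C. Luciferase reporter luminescence quantified, with multiplexed CellTiter-Fluor readout for cell viability.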

Measured: Potency

Androgen receptor (Homo sapiens), sequence (P10275 whole entry, looked up): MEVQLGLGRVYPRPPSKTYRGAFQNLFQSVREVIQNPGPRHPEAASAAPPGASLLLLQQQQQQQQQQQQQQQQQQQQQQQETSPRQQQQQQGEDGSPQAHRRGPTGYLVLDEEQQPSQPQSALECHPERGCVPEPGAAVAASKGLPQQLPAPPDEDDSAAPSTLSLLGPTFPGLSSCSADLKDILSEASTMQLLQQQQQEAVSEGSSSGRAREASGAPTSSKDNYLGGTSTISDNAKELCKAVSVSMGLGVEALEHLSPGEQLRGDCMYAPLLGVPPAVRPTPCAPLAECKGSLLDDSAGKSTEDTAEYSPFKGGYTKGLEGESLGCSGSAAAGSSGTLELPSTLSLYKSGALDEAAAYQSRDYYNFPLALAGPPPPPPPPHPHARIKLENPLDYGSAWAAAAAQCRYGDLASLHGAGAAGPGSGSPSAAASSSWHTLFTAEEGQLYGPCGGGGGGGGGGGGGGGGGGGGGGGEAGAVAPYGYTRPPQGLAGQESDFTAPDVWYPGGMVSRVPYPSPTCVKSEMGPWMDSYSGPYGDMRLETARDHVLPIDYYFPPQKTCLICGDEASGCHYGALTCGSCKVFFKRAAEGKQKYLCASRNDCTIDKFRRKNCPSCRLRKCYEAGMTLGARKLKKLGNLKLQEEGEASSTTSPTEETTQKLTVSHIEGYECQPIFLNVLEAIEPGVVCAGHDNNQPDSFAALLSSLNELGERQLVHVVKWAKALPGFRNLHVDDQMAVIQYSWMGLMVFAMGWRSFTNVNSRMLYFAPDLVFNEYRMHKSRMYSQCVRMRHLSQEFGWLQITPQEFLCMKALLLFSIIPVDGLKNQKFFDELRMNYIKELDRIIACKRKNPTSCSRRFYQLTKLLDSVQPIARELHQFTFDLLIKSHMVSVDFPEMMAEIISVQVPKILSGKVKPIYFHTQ
Glucocorticoid receptor (Homo sapiens), sequence (P04150 whole entry, looked up): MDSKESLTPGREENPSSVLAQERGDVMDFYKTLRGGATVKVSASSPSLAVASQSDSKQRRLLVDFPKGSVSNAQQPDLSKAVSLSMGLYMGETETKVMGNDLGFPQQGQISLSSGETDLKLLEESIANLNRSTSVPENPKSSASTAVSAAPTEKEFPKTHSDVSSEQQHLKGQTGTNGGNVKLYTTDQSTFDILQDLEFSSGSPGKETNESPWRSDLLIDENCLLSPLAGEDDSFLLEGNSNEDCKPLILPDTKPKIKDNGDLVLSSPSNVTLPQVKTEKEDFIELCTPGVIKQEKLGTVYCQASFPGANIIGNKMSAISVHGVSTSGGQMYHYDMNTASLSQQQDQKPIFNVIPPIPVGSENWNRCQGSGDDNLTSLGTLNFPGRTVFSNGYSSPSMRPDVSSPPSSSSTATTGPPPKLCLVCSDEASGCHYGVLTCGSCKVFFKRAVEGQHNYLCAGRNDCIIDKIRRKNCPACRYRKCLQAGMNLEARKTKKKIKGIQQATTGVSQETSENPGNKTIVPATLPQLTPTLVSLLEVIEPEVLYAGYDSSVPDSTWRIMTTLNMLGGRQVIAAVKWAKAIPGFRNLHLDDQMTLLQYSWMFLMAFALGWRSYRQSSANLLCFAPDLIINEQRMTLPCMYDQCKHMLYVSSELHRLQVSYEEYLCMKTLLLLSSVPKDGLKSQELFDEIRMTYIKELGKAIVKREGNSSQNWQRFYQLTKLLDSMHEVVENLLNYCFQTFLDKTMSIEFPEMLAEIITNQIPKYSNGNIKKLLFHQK

OCCOCCOCCOCCO
not listed: [15] | [16] | [17] | [18] | [19]
inactive: all other assays above

CCc1ccc(O)cc1
inactive: all assays above

O=[N+]([O-])c1cc(N(CCO)CCO)ccc1NCCO
not listed: [7] | [8] | [10] | [11] | [12] | [14] | [19]
inactive: all other assays above

CCOC(=O)C1OC1c1ccccc1 (configuration not stated)
not listed: [15] | [16] | [17] | [18] | [19]
inactive: all other assays above

COCC(=O)O
not listed: [6] | [15] | [16] | [17] | [18] | [19]
inactive: all other assays above

CC(C)NCC(O)COc1cccc2ccccc12 (configuration not stated)
61.8 µM (active) and inactive: [11] | [12]
not listed: [7] | [8] | [15] | [16] | [17] | [18] | [19]
inactive: all other assays above

CC1=C(/C=C/C(C)=C/C=C/C(C)=C/CO)C(C)(C)CCC1
active: [10] 28.8 µM | [11] 55.1 µM and 36.2 µM | [12] 43.8 µM and 25.7 µM
not listed: [7] | [8] | [16] | [17] | [18] | [19]
inactive: all other assays above

Clc1ccc(Cl)c(Cl)c1Cl
not listed: [16] | [17] | [18] | [19]
inactive: all other assays above

NCCc1ccc(O)c(O)c1
inactive: [1] | [2] | [3] | [4] | [5] | [6] | [9] | [13]
active: [10] 54.6 µM | [11] 15.4 µM | [12] 19.4 µM

CC1CC(OC(=O)c2ccccc2O)CC(C)(C)C1 (configuration not stated)
not listed: [6] | [16] | [17] | [18] | [19]
inactive: all other assays above

O=S(=O)(O)c1cc(S(=O)(=O)O)c2c(N=Nc3ccccc3)c(O)ccc2c1
active: [14] 27.4 µM and 38.6 µM
not listed: [6] | [15] | [16] | [17] | [18] | [19]
inactive: all other assays above

O=S(=O)(Oc1ccc(Cl)cc1Cl)c1ccccc1
inactive: [1] | [2] | [3] | [4] | [5] | [9] | [10] | [12] | [13] | [14]

CN(C)c1cccc(O)c1
not listed: [10] | [16] | [17] | [18] | [19]
inactive: all other assays above

C=C(C)C(=O)OCCCCCCCCCCCC
not listed: [6] | [15] | [16] | [17] | [18] | [19]
inactive: all other assays above

CN(CCOc1ccc(CC2SC(=O)NC2=O)cc1)c1ccccn1 (configuration not stated)
inactive and 60.8 µM (active): [10] | [11]
active: [12] 27.1 µM
inactive: [1] | [2] | [3] | [15] | [4] | [5] | [9] | [13] | [14]

c1ccc2ccccc2c1
not listed: [7] | [8] | [16] | [17] | [18] | [19]
inactive: all other assays above

C=C(C)C(=O)OCCCCCC
not listed: [15] | [16] | [17] | [18] | [19]
inactive: all other assays above

Oc1c(Cl)cc(Cl)c(Cl)c1Cl
active: [8] 49 µM | [10] 67.1 µM
inactive: [1] | [2] | [3] | [4] | [5] | [7] | [9] | [14]

O=Nc1ccc(O)cc1
inactive: all assays above

S=c1nc[nH]c2nc[nH]c12
active: [10] 23.7 µM | [11] 53.1 µM | [13] 5.36 µM
not listed: [7] | [8] | [16] | [17] | [18] | [19]
inactive: all other assays above

CC(=O)[C@@]1(O)CC[C@H]2[C@@H]3CCC4=CC(=O)CC[C@]4(C)[C@H]3CC[C@@]21C
active: [8] 1.07 µM and 275 nM | [12] 24.3 µM
inactive and 17.2 µM (active): [11]
not listed: [10] | [16] | [17] | [18] | [19]
inactive: all other assays above
